Results on 40 molecules are retold here after PubChem BioAssay (NCATS).

Results filed as inconclusive are left out. The source made the active and inactive calls. The call rests on the fitted dose curve; in most records, active means well fitted cell-killing curve with a large enough effect; inconclusive means small, poorly fitted or top-dose-only effect, or effect the other way; inactive means no such curve, though single readings can be large or run the other way.
Potency means the concentration at half of the fitted maximal effect.

This experiment can be described thus: Quantitative High-Throughput drug screen in 47 multiple myeloma cell lines against the NCATS MIPE library collection: H1112_PLB cell viability assay (AID 1918967; further: nearly all actives have a fitted effect of over 30% in size). The note with it: H1112 myeloma cells viability, ATP luminescence, 48 h; series mostly up to 45.8 µM. The source says:
PI: Beverly A. Mock Ph.D.
Laboratory of Cancer Biology and Genetics,
Center for Cancer Research, National Cancer Institute,
National Institute of Health, Bethesda, Maryland
Drug resistance and disease progression are common in multiple myeloma (MM) patients, underscoring the need for new therapeutic combinations. […] We hypothesized that effective combinations would reduce MYC expression and enhance p16 activity. […] These preclinical data identify potentially useful drug combinations for evaluation in drug-resistant MM and reveal potential mechanisms of combined drug sensitivity.
Described herein is the primary MIPE qHTS used to cherrypick compounds. Validated compounds were then further tested for potential synergistic activiy.
[1] Peat TJ, Gaikwad SM, Dubois W, Gyabaah-Kessie N, Zhang S, Gorjifard S, Phyo Z, Andres M, Hughitt VK, Simpson RM, Miller MA, Girvin AT, Taylor A, Williams D, D'Antonio N, Zhang Y, Rajagopalan A, Flietner E, Wilson K, Zhang X, Shinn P, Klumpp-Thomas C, McKnight C, Itkin Z, Chen L, Kazandijian D, Zhang J, Michalowski AM, Simmons JK, Keats J, Thomas CJ, Mock BA. Drug combinations identified by high-throughput screening promote cell cycle transition and upregulate Smad pathways in myeloma. Cancer Lett. 2023 Aug 1;568:216284. doi: 10.1016/j.canlet.2023.216284. Epub 2023 Jun 24. PMID: 37356470; PMCID: PMC10408729.
SEQUENCE No. (e.g., 1, 2, 3, etc.); […] (e.g., Cells, Incubation, Reagent, etc.); VALUE and DESCRIPTION.
1; Cells; 5 uL; white, solid bottom 1536-well Greiner assay plate.
2; Compounds; 23 nL; Kalypsis pin tool (Wako USA) equipped with a 1536-well pin head to transfer to the assay plates.
3; Incubation; 48 hours; 37C incubation.
4; Reagent;5uL; CellTiter Glo (Promega).
5; Detector; 425V; Luminescence; Viewlux PerkinElmer.
NOTES (numbers refer to Sequence numbers above)
1. The cell-based screening methods employed in this study were like those previously published. Briefly, the corresponding myeloma cell lines were screened in 1,536-well plates with 500 cells, 5-uL per well for inhibition of cell viability (assessed by measuring ATP levels with CellTiterGlo).
2. NCATS MIPE 4.0 library of approved and investigational drugs were added using the Kalypsis pin tool. Wells treated with DMSO only for 100% viability and media only wells for 0% viability were used as controls.
3. The assay plates were covered and incubated for 48 hours in a 37C, 5% CO2 incubator with controlled humidity.
4. After 48 hours, CellTilter-GloTM luminescent substrate mix (Promega) reagent was added to the assay plate and plates we incubated for 5 min at room temperature.
5. Signal was measured as median relative luminescence units on a ViewLux (PerkinElmer) multiplate reader.
[1] Heske CM, Davis MI, Baumgart JT, Wilson K, Gormally MV, Chen L, Zhang X, Ceribelli M, Duveau DY, Guha R, Ferrer M, Arnaldez FI, Ji J, Tran HL, Zhang Y, Mendoza A, Helman LJ, Thomas CJ. Matrix Screen Identifies Synergistic Combination of PARP Inhibitors and Nicotinamide Phosphoribosyltransferase (NAMPT) Inhibitors in Ewing Sarcoma. Clin Cancer Res. 2017 Dec 1;23(23):7301-7311. doi: 10.1158/1078-0432.CCR-17-1121. Epub 2017 Sep 12. PMID: 28899971; PMCID: PMC6636827.
As to `O=C1c2c(O)ccc(O)c2C(=O)c2c(NCCNCCO)ccc(NCCNCCO)c21`, the Potency is 0.332 µM (active).

Regarding `CC#C[C@]1(O)CC[C@H]2[C@@H]3CCC4=CC(=O)CCC4=C3[C@@H](c3ccc(N(C)C)cc3)C[C@@]21C`, the Potency was 0.743 µM (active).

`NCCc1cnc[nH]1`: the Potency result was “inactive”.

Regarding `CC[C@@]1(O)C(=O)OCc2c1cc1n(c2=O)Cc2cc3c(CN(C)C)c(O)ccc3nc2-1`, the Potency was 0.418 µM (active).

With `Cc1cc(C(C)(C)C)c(O)c(C)c1CC1=NCCN1`, the Potency result was “inactive”.

Regarding `O=c1c(O)c(-c2ccc(O)c(O)c2)oc2cc(O)cc(O)c12`, the Potency is 20.9 µM (active).

For `Nc1ccn([C@H]2CC[C@@H](CO)O2)c(=O)n1`, the Potency result was “inactive”.

As to `Fc1ccc([C@@H]2CCNC[C@H]2COc2ccc3c(c2)OCO3)cc1`, the Potency was 10.5 µM (active).

Consider `CN1CCC(=C2c3ccccc3CC(=O)c3sccc32)CC1`, for which the Potency was 6.62 µM (active).

For the molecule `CN1CCN2c3ccccc3Cc3ccccc3C2C1` (stereo not given), the Potency is 23.5 µM (active).

As to `O=C1N(c2ccccc2)c2ccccc2C1(Cc1ccncc1)Cc1ccncc1`, the Potency entry was “inactive”.

As for `Cc1cc(C(C)(C)C)cc(C)c1CC1=NCCN1`, the Potency entry is “inactive”.

On to `CN(Cc1cnc2nc(N)nc(N)c2n1)c1ccc(C(=O)N[C@@H](CCC(=O)O)C(=O)O)cc1`, for which the Potency was 0.0662 µM (active).

As for `CCN1CCCC1CNC(=O)c1cc(S(=O)(=O)CC)c(N)cc1OC` (stereo not given), the Potency result is “inactive”.

With `CC(C)(C)C(=O)Oc1ccc(S(=O)(=O)Nc2ccccc2C(=O)NCC(=O)O)cc1`, the Potency is 18.7 µM (active).

For `COc1ccccc1OCCNCC(O)COc1cccc2[nH]c3ccccc3c12` (stereo not given), the Potency is 16.6 µM (active).

For `CCCNCC(O)COc1ccccc1C(=O)CCc1ccccc1` (stereo not given), the Potency entry is “inactive”.

`CC(C)NCC(O)c1ccc(O)c(O)c1` (stereo not given): the Potency entry was “inactive”.

As for `COc1ccccc1OCC(O)CN1CCN(CC(=O)Nc2c(C)cccc2C)CC1` (stereo not given), the Potency result is “inactive”.

With `COc1cc2nc(N3CCN(C(=O)c4ccco4)CC3)nc(N)c2cc1OC`, the Potency is 16.6 µM (active).

For the molecule `Nc1c2c(nc3ccccc13)CCCC2`, the Potency entry was “inactive”.

Turning to `Cn1cnc2c1c(=O)[nH]c(=O)n2C`, the Potency is 18.7 µM (active).

Regarding `CN(C)CCCN1c2ccccc2CCc2ccc(Cl)cc21`, the Potency was 0.833 µM (active).

As to `COC(=O)Nc1nc2ccc(C(=O)c3cccs3)cc2[nH]1`, the Potency was 0.0132 µM (active).

As to `NS(=O)(=O)c1cc2c(cc1Cl)NCNS2(=O)=O`, the Potency is 9.35 µM (active).

Consider `Cc1cn([C@H]2C[C@H](N=[N+]=[N-])[C@@H](CO)O2)c(=O)[nH]c1=O`, for which the Potency was 23.5 µM (active).

`CC1COc2c(N3CCN(C)CC3)c(F)cc3c(=O)c(C(=O)O)cn1c23` (stereo not given): the Potency result is “inactive”.

As for `OCCN1CCN(CCCN2c3ccccc3Sc3ccc(C(F)(F)F)cc32)CC1`, the Potency is 23.5 µM (active).

With `NCCCCCC(=O)O`, the Potency result was “inactive”.

In the case of `COc1cc2nc(N3CCN(C(=O)C4COc5ccccc5O4)CC3)nc(N)c2cc1OC` (stereo not given), the Potency is 18.7 µM (active).

For the molecule `Clc1ccccc1C(c1ccccc1)(c1ccccc1)n1ccnc1`, the Potency is 14.8 µM (active).

As for `CN(C)C(=N)N=C(N)N`, the Potency entry is “inactive”.

Turning to `Cn1c(=O)c2c(ncn2C)n(C)c1=O`, the Potency result was “inactive”.

As for `CC(C)(Oc1ccc(C2CC2(Cl)Cl)cc1)C(=O)O` (stereo not given), the Potency entry is “inactive”.

Turning to `CC[N+](CC)(CC)CCOc1cccc(OCC[N+](CC)(CC)CC)c1OCC[N+](CC)(CC)CC`, the Potency entry was “inactive”.

For the molecule `Nc1nc2c(ncn2COC(CO)CO)c(=O)[nH]1`, the Potency was 26.4 µM (active).

Turning to `CCC1(C)CC(=O)NC1=O` (stereo not given), the Potency result is “inactive”.

For the molecule `CC1(C)O[C@H]2CC(=O)OC[C@]23[C@H]2CC[C@@]4(C)[C@H](c5ccoc5)OC(=O)[C@H]5O[C@]54[C@]2(C)C(=O)C[C@@H]13`, the Potency entry is “inactive”.

On to `COc1nc(C)nc(Cl)c1NC1=NCCN1`, for which the Potency was 7.43 µM (active).

Take `Cc1ccccc1N1C(=O)c2cc(S(N)(=O)=O)c(Cl)cc2NC1C` (stereo not given): the Potency result is “inactive”.
